From PubChem BioAssay
For part of these data: Results with a measured potency or affinity are listed apart. Activity calls are given as the source filed them.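 How the source made its calls, unless noted: active means fitted half-maximal concentration within 10 nM to 100 µM, steepness 0.5 to 2, significant signal drop, low assay interference; inactive means the rest.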

Assays:
[1] = molecular target: Cell division control protein 42 homolog (Homo sapiens) (UniProt P60953); assay: activated mutant Cdc42 GTP-binding inhibitors, dose response, biochemical, multiplex bead flow cytometry, Bodipy-FL-GTP (AID 1333;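 active means fitted half-maximal concentration within the tested dose range, moderate curve steepness, a statistically real signal drop, and little compound fluorescence or tag-binding interference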)
Cell division control protein 42 homolog (Homo sapiens), sequence (P60953 whole entry, looked up): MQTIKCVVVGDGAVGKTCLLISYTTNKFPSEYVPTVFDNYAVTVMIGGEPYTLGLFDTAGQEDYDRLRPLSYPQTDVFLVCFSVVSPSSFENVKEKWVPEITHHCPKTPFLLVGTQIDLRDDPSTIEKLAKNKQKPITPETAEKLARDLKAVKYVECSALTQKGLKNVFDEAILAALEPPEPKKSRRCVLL

[2] = molecular target: Cell division control protein 42 homolog (Homo sapiens) (UniProt P60953); assay: wildtype Cdc42 GTP-binding inhibitors, dose response, biochemical, multiplex bead flow cytometry, Bodipy-FL-GTP (AID 1334;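 active means fitted half-maximal concentration within the tested range, moderate curve steepness, significant signal drop, and little compound fluorescence or bead-linkage interference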); details: bead-based flow cytometry, Bodipy-FL-GTP binding to GST-Cdc42; at 100 µM (top of the series) unless noted
[3] = molecular target: GTPase HRas (Homo sapiens) (UniProt P01112); assay: inhibitors of GTP binding to wildtype Ras, dose response, biochemical, multiplex bead flow cytometry (AID 1335); details: bead-based flow cytometry, Bodipy-GTP binding to GST-Ras; at 100 µM (top of the series) unless noted
GTPase HRas (Homo sapiens), sequence (P01112 whole entry, looked up): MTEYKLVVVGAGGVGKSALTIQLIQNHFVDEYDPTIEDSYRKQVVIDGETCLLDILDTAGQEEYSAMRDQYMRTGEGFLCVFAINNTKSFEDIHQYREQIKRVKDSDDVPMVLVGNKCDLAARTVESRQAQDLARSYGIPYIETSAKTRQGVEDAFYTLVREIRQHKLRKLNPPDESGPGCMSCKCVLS

[4] = tested on: Ras-related protein Rab-7a (dog), GTP binding; assay: Rab7 GTP binding inhibitors, potency, dose response, biochemical, wildtype, multiplex bead flow cytometry (AID 1336; call rule not given here)
[5] = molecular target: Ras-related C3 botulinum toxin substrate 1 (Homo sapiens) (UniProt P63000); assay: wildtype Rac1 GTP binding inhibitors, dose response, biochemical, multiplex bead flow cytometry (AID 1340;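 active means dose curve with midpoint inside tested range, moderate steepness, plateau gap beyond fit error, low compound glow and bead-link interference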); details: GST-Rac1 beads, Bodipy-FL-GTP binding; at 100 µM (top of the series) unless noted
[6] = molecular target: GTPase HRas (Homo sapiens) (UniProt P01112); assay: activated Ras mutant GTP binding inhibitors, dose response, biochemical, multiplex bead flow cytometry (AID 1341;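 active means dose-response curve with midpoint inside the tested range, moderate steepness, significant amplitude and little compound fluorescence or bead-attachment interference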;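 further: GST-tagged constitutively activated Ras mutant immobilized on beads and multiplexed with other GTPases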)

SMILES | outcome [1] | fluorescence, percent of control (lower = inhibition) [2] [%] | GTP binding, percent of control [3] [%] | outcome [4] | GTP binding signal, raw median fluorescence (lower = inhibition) (MCF (arbitrary fluorescence units)) [5] | outcome [6]
Cc1cccc(OCCSc2nc3ccccc3n2CC(=O)O)c1C | inactive | 58.6 | 87.7 | inactive | 30.5 | inactive
COc1cc(/C=C2\SC(=Nc3ccc(O)cc3)NC2=O)cc(OC)c1O | inactive | 36.9 | 79.8 | inactive | 267 | inactive
O=C(O)c1cn(CCOc2ccc(Cl)cc2)c2ccccc12 | inactive | 59.9 | 83.2 | inactive | 36.5 | inactive
CC(C)(C)C#CC(=O)c1ccc([N+](=O)[O-])cc1 | inactive | 37.9 | 196 | inactive | 49.6 | inactive
CCCCCCOc1ccc(C#CC(=O)c2ccc([N+](=O)[O-])cc2)cc1 | inactive | 54.3 | 199 | inactive | 56.6 | inactive
C=CCN(CC=C)S(=O)(=O)c1ccc(C(=O)Nc2nc3c(s2)CCc2ccccc2-3)cc1 | inactive | 51.4 | 57.3 | inactive | 0 | inactive
Cn1nnnc1Sc1ncnc2scc(-c3ccc(F)cc3)c12 | inactive | 52.2 | 64.5 | inactive | 210 | inactive
CCn1c2ccccc2c2nc3cc(C(=O)O)ccc3nc21 | inactive | 34 | 74.6 | inactive | 161 | inactive
O=C(O)c1ccc(COc2cccc3ccccc23)o1 | inactive | 58.3 | 89.1 | inactive | 31.9 | inactive
COc1ccc(C(=O)Nc2nc3ccccc3[nH]2)cc1S(=O)(=O)N1CCOCC1 | inactive | 32.9 | 73.9 | inactive | 197 | inactive
Oc1c(C=Nc2cccc3cccnc23)sc2ccccc12 | inactive | 93.4 | 177 | inactive | 199 | inactive
Cc1nnc(SCCN2CCOCC2)c2nn(-c3ccccc3F)c(C)c12 | inactive | 48.5 | 61.1 | inactive | 196 | inactive
COCCNC(=O)c1cnn2c(C(F)F)cc(-c3ccccc3)nc12 | inactive | 40 | 85.2 | inactive | 204 | inactive
COc1ccccc1OCCn1cc(C(=O)O)c2cc(Cl)ccc21 | inactive | 55.3 | 204 | inactive | 57.7 | inactive
CC(=O)Nc1ccc(Nc2ccc3c4c(cc(=O)n3C)-c3ccccc3C(=O)c24)cc1 | inactive | 34.8 | 80.5 | inactive | 205 | inactive
Cc1ccc(N=Nc2c(N)[nH]n3c(=O)cc(C)nc23)cc1 | inactive | 48.4 | 61 | inactive | 0 | inactive
O=C(CSc1n[nH]c(=O)[nH]c1=O)N/N=C/c1ccccc1 | inactive | 49.5 | 61.4 | inactive | 197 | inactive
O=C(Nc1sc2c(c1C(=O)O)CCCCC2)c1ccccc1 | inactive | 29.3 | 74.3 | inactive | 201 | inactive
CCn1c2ccccc2c2nnc(SCC(=O)NCCOC)nc21 | inactive | 50.8 | 59.6 | inactive | 0 | inactive
COCCNc1nnnc2c1sc1nc(N3CCOCC3)c3c(c12)CCCC3 | inactive | 29.6 | 64.1 | inactive | 137 | inactive

SMILES | outcome [1] | fluorescence, percent of control (lower = inhibition) [2] [%] | GTP binding, percent of control [3] [%] | outcome [4] | GTP binding signal, raw median fluorescence (lower = inhibition) (MCF (arbitrary fluorescence units)) [5] | outcome [6]
Cc1c(C(=O)N2CCc3ccccc3C2)oc2ccc(S(=O)(=O)N3CCCCCC3)cc12 | inactive | 56.2 | 76 | inactive | 274 | inactive
O=C(O)c1nnn(Cc2ccc(Br)cc2)c1C(=O)O | inactive | 58.8 | 80.4 | inactive | 30.6 | inactive
NC(=O)N=Nc1c(O)[nH]c2c(Br)cc(Br)cc12 | inactive | 37.2 | 81.4 | inactive | 213 | inactive
Cc1cc2ccccn2c1C(=O)c1cc([N+](=O)[O-])cc([N+](=O)[O-])c1 | inactive | 37.4 | 85.6 | inactive | 270 | inactive
COC(=O)c1ccccc1NC(=O)CSCC(=O)Nc1ccccc1OC | inactive | 37.9 | 81.9 | inactive | 230 | inactive
CC(C)CCNC(=O)Cc1ccc(Nc2nc(=S)[nH]c3ccccc23)cc1 | inactive | 32.2 | 71.5 | inactive | 169 | inactive
COc1ccc(-c2csc(C3=C(O)CN(C(C)C)C3=N)n2)cc1OC | inactive | 31.9 | 73.2 | inactive | 181 | inactive
O=C(Cn1cnc2cc([N+](=O)[O-])ccc2c1=O)NCc1ccc(Cl)cc1 | inactive | 34.9 | 82.3 | inactive | 192 | inactive
O=c1c2ccccc2nc2c3ccccc3c(Cl)nn12 | inactive | 36.6 | 83.1 | inactive | 213 | inactive
COc1ccc(O)c(-c2cc(C(F)(F)C(F)F)nc(-c3ccccc3)n2)c1 | inactive | 106 | 177 | inactive | 183 | inactive
O=S(=O)(Nc1cccc(-c2cn3cccnc3n2)c1)c1ccccc1 | inactive | 34.9 | 48.7 | inactive | 114 | inactive
Cc1ccc(C(C)C)c(OCc2ccccc2C(=O)O)c1 | inactive | 73.5 | 87 | inactive | 48.6 | inactive
O=C(Cn1nc2ccccc2n1)N/N=C/c1cc([N+](=O)[O-])ccc1O | inactive | 23.8 | 54.9 | inactive | 109 | inactive
COc1cccc(/C=N/Nc2nn3cnnc3c3ccccc23)c1O | inactive | 35.9 | 44.6 | inactive | 126 | inactive
Cc1cc(-c2n[nH]c(=S)n2/N=C/c2cccc([N+](=O)[O-])c2)n[nH]1 | inactive | 35 | 51 | inactive | 102 | inactive
CN(/N=C/c1cccnc1)C1=NS(=O)(=O)c2ccccc21 | inactive | 36.2 | 50.7 | inactive | 137 | inactive
O=S(=O)(CC(CN1CCOCC1)N1CCOCC1)c1ccccc1 (stereo not given) | inactive | 43.3 | 92.1 | inactive | 310 | inactive
CCOc1cccc(Nc2cc3n(c(=O)n2)CCc2cc(OC)c(OC)cc2-3)c1 | inactive | 32 | 71.9 | inactive | 186 | inactive
CCN1/C(=C/c2ccc3cc(C)ccc3[n+]2C)Sc2ccc3sccc3c21 | inactive | 41.6 | 74.4 | inactive | 263 | inactive
CCN(CC)S(=O)(=O)c1ccc2c(c1)c(=O)c(C(=O)N1CCc3ccccc3C1)cn2C | inactive | 96.7 | 172 | inactive | 225 | inactive

SMILES | outcome [1] | fluorescence, percent of control (lower = inhibition) [2] [%] | GTP binding, percent of control [3] [%] | outcome [4] | GTP binding signal, raw median fluorescence (lower = inhibition) (MCF (arbitrary fluorescence units)) [5] | outcome [6]
Cc1nc2ncccn2c1-c1csc(Nc2ccccc2)n1 | inactive | 26.5 | 40.8 | inactive | 105 | inactive
O=C(CSc1ccc2nnc(-c3cccs3)n2n1)N1CCCC1 | inactive | 33 | 74.6 | inactive | 178 | inactive
Cn1cccc1/C=C1\SC(=S)N(NC(=O)c2ccccc2Cl)C1=O | inactive | 24.6 | 62.8 | inactive | 178 | inactive
COC(=O)COc1ccc(/C=N/NC(=O)c2ccc(N(Cc3ccccc3)S(C)(=O)=O)cc2)cc1 | inactive | 39.7 | 55.5 | inactive | 124 | inactive
CCOc1cc(/C=C2/SC(=S)NC2=O)ccc1OC(=O)c1ccco1 | inactive | 33.4 | 83.7 | inactive | 208 | inactive
Cc1ccc(Nc2c(F)c(F)c(F)c(F)c2C(=O)O)c(C)c1 | inactive | 92.8 | 109 | inactive | 75.2 | inactive
CC(C)[C@H](NC(=O)c1ccccc1)C(=O)OCC(=O)NCCc1ccc(F)cc1 | inactive | 50.5 | 66.5 | inactive | 209 | inactive
OC(CN1CCN(Cc2ccc3c(c2)OCO3)CC1)c1c[nH]c2ccccc12 (stereo not given) | inactive | 36.1 | 78.7 | inactive | 281 | inactive
COc1cc(/C=N/NC(=O)CN(Cc2ccccc2)S(=O)(=O)c2ccc3c(c2)OCCO3)ccc1O | inactive | 40.1 | 52.5 | inactive | 126 | inactive
O=C(COC(=O)/C=C/c1cccc([N+](=O)[O-])c1)NCc1ccc2c(c1)OCO2 | inactive | 34.8 | 82.9 | inactive | 254 | inactive
CCC(/C=C1\Sc2ccc(OC)cc2N1CCO)=C\c1sc2ccc(OC)cc2[n+]1CCO | inactive | 22.6 | 46.8 | inactive | 187 | inactive
O=[N+]([O-])c1cc(-c2ncccn2)c([N+](=O)[O-])s1 | inactive | 16.9 | 70.3 | inactive | 292 | inactive
Cc1cc(Cl)ccc1OCC(=O)OCC(=O)Nc1ccc(F)c([N+](=O)[O-])c1 | inactive | 53 | 70.9 | inactive | 0 | inactive
O=S(=O)(Cc1ccc(Cl)cc1)c1ccccc1-c1nnc(-c2ccccc2)o1 | inactive | 104 | 196 | inactive | 207 | inactive
COc1ccc(CCNC(=O)C2CCCN2C(=O)NC2CCCCC2)cc1OC (stereo not given) | inactive | 50.7 | 180 | inactive | 184 | inactive
Cc1ccc(C)c(NC(=S)NNC(=O)c2cc3c(s2)CCC(C)C3)c1 (stereo not given) | inactive | 49.9 | 67.1 | inactive | 176 | inactive
Cc1ccc2nc(CSc3nc(C)cc(C)c3C#N)[nH]c2c1 | inactive | 35.3 | 77.6 | inactive | 242 | inactive
CCOc1cc(/C=C(/C#N)c2nc3ccccc3[nH]2)ccc1OCc1ccc(C(=O)O)o1 | inactive | 56.8 | 84.9 | inactive | 103 | inactive
O=C(NC1CC2CCCC(C1)N2C(=O)Nc1ccc(Cl)c(C(F)(F)F)c1)C1CC1 (stereo not given) | inactive | 94.3 | 162 | inactive | 185 | inactive
COc1ccc(/C=C2\CCCC3C2=NN(C(=O)c2scnc2C)C3c2ccc(OC)c(OC)c2)cc1OC (stereo not given) | inactive | 76.7 | 122 | inactive | 138 | inactive
